This passage reports activity change, negative = inhibition results from PubChem BioAssay AID493248 (Broad Institute, 2011).

The campaign covered roughly 2,300 compounds. About 1,400 (61%) were called active. Another 7% or so got no clear call; they are omitted. No rule for the calls is given here. The set was probably picked from earlier hits. A selection follows. Entries with a potency or affinity are not part of this list.

Chain of FAD-linked sulfhydryl oxidase ALR (Homo sapiens) (P55789 whole entry, looked up): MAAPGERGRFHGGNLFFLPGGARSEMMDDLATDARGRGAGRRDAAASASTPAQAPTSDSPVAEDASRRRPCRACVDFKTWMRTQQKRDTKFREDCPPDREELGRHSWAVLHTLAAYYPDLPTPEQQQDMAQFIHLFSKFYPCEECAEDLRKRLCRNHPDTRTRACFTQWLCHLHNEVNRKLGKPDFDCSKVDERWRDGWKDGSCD

This experiment addresses FAD-linked sulfhydryl oxidase ALR (Homo sapiens) (UniProt P55789). As to the kind of experiment: inhibitors of human ALR sulfhydryl oxidase, dose response, biochemical, H2O2 detection, luminescence, cherry-pick (AID 493248). Particulars: purified ALR, DTT oxidation, H2O2 HRP-luminol luminescence; at 10 µM (top of the series).
Turning to `Nc1ccc2sc(N)nc2c1`, the activity change, negative = inhibition is 299%.

Turning to `Cc1cc(NC(=O)c2sc(Nc3ccc(F)cc3)nc2N)no1`, the activity change, negative = inhibition is -41.5%.

Regarding `O=C(c1ccccn1)N1CCCC(N2CCN(c3ccc(F)cc3)CC2)C1` (stereo unspecified), the activity change, negative = inhibition was -82.4%.

Consider `CC(C)N(c1nnc(N)s1)C(C)C`, for which the activity change, negative = inhibition is -37.4%.

On to `COc1ccc(C(N)CCc2ccco2)cc1` (stereo unspecified), for which the activity change, negative = inhibition turned out to be 0.936%.

For `CC(C)NC(=O)Nc1cccs1`, the activity change, negative = inhibition is -47.1%.

Regarding `O=C(Nc1cccs1)Nc1c(F)cc(F)cc1Br`, the activity change, negative = inhibition is -42.8%.

`Cc1ccc(NC(=O)Nc2cccs2)nc1`: the activity change, negative = inhibition was -2.58%.

For the compound `Oc1ccc(NCc2cccs2)cc1`, the activity change, negative = inhibition was found to be 41.7%.

Consider `Cc1ccc(N2CCN(CCCN3C(=O)C4CCCN4C3=O)CC2)cc1` (stereo unspecified), for which the activity change, negative = inhibition is -22.5%.

For `O=C(C1CCCC1)N1CCCC(Nc2ccc(F)cc2)C1` (stereo unspecified), the activity change, negative = inhibition is -72.7%.

As for `COc1ccc(NC2CCCN(C(=O)c3oc(C)cc3C)C2)cc1OC` (stereo unspecified), the activity change, negative = inhibition is 75.6%.

`C=CCNC(=O)c1onc(CSc2ccc(C)c(C)c2)c1C(=O)O`: the activity change, negative = inhibition worked out at 10.6%.

`CCCCNC(=O)c1onc(CCl)c1C(=O)OC`: the activity change, negative = inhibition was -46.6%.

In the case of `Cc1cc2c(N3CCCCC3C)ncnc2s1` (stereo unspecified), the activity change, negative = inhibition was -5.25%.

Turning to `Cc1ccc(NC(=O)C2CCN(S(=O)(=O)c3cccc4cccnc34)CC2)nc1`, the activity change, negative = inhibition was -47.3%.

Consider `CC(c1ccc(F)cc1)n1c(-c2cccs2)n[nH]c1=S` (stereo unspecified), for which the activity change, negative = inhibition was -12.6%.

As for `Cc1cccc(-n2c(C)n[nH]c2=S)c1C`, the activity change, negative = inhibition was -35.3%.

As to `CCn1c(-c2cc(Cl)ccc2OC)n[nH]c1=S`, the activity change, negative = inhibition was -40.3%.

As for `Cc1n[nH]c(=S)n1-c1ccc(Cl)cc1`, the activity change, negative = inhibition was -91.4%.

With `CC(NS(=O)(=O)c1ccccc1)c1n[nH]c(=S)n1-c1ccccc1` (stereo unspecified), the activity change, negative = inhibition is -28.7%.

For `Oc1c(Br)cc(Br)c(/C=N/n2c(-c3ccccc3)n[nH]c2=S)c1Br`, the activity change, negative = inhibition is -75.2%.

In the case of `CCn1c(N)[n+](CC(=O)Nc2ccc(SC(F)F)cc2)c2ccccc21`, the activity change, negative = inhibition turned out to be 17.1%.

On to `Cc1cc(NCc2ccccn2)nc2ccccc12`, for which the activity change, negative = inhibition is 16.8%.

Consider `Cc1nn(CC2CCCCC2)c(N)c1-c1ccccc1`, for which the activity change, negative = inhibition was -21.2%.

Take `CN(CC(=O)NCc1ccco1)S(=O)(=O)c1ccc2c(c1)n(C)c(=O)c(=O)n2C`: the activity change, negative = inhibition is -5.75%.

For `Cc1ccc(S(=O)(=O)NNC(=O)c2ccc(O)cc2)cc1`, the activity change, negative = inhibition was -54.2%.

Regarding `Cc1cc(C)nc(Sc2c(C)nn(-c3ccccc3)c2C)n1`, the activity change, negative = inhibition is -4.01%.

Consider `Cc1ccc([N+](=O)[O-])cc1S(=O)(=O)Nc1ccc(O)c(Sc2ncn[nH]2)c1`, for which the activity change, negative = inhibition is -101%.

For `Cc1cccc(NC(=O)C2CCN(S(=O)(=O)c3cccc4cccnc34)CC2)c1`, the activity change, negative = inhibition was -19.2%.

Regarding `COc1ccc(N=C(N(C)C)P(=O)(N(C)C)N(C)C)cc1`, the activity change, negative = inhibition is -0.552%.

For the compound `CN(C)/N=C/c1ccc(OC(=O)c2cccc([N+](=O)[O-])c2)cc1`, the activity change, negative = inhibition was -3.63%.

Consider `Nc1ccc2c(c1)-c1ccccc1S(=O)(=O)N2`, for which the activity change, negative = inhibition was -105%.

For `CCN1CCN(C(=O)c2cc3c(-c4ccc(Cl)cc4)nn(C)c3s2)CC1`, the activity change, negative = inhibition was -4.97%.

As to `Cn1nc(-c2ccc(Cl)cc2)c2cc(C(=O)NC3CC3)sc21`, the activity change, negative = inhibition is -2.11%.

With `COc1cccc(-c2nc(CCl)cs2)c1`, the activity change, negative = inhibition was 22.5%.

As to `Fc1ccc2c(c1)/C(=N/Nc1ccccn1)CCS2`, the activity change, negative = inhibition was -12.8%.

In the case of `COc1ccc(-c2cc(-c3n[nH]c(=S)n3-c3cc(OC)ccc3OC)[nH]n2)cc1`, the activity change, negative = inhibition worked out at 46.9%.

As for `O=C(CN1C(=O)S/C(=C\C=C\c2ccccc2)C1=O)Nc1ccc(C(=O)O)cc1`, the activity change, negative = inhibition was -22.9%.

Consider `O=c1c2c(nc3n1CCCCC3)sc1c(O)cccc12`, for which the activity change, negative = inhibition was -92.9%.

Turning to `COc1ccc2c(/C=N/NS(=O)(=O)c3ccc(C)cc3)c[nH]c2c1`, the activity change, negative = inhibition is -4.96%.

In the case of `COc1cc(/C=N/Nc2cc(C)nc(N)n2)ccc1O`, the activity change, negative = inhibition was -108%.

For the compound `COc1ccccc1NS(=O)(=O)c1cc([N+](=O)[O-])ccc1N/N=C/c1c[nH]c2ccccc12`, the activity change, negative = inhibition is 0.734%.

For `Oc1ccc(/C=N/NC2=NCCCCC2)cc1`, the activity change, negative = inhibition was -110%.

`COc1ccc(/C=N/Nc2ccc([N+](=O)[O-])cc2)cc1O`: the activity change, negative = inhibition is -70%.

Take `O=C(CNc1ccccc1)N/N=C/c1c[nH]c2ccccc12`: the activity change, negative = inhibition is -29.1%.

With `O=[N+]([O-])c1cccc(N/N=C/c2cccc(O)c2O)c1`, the activity change, negative = inhibition was -6.94%.

For `Cn1c(CNc2ccc(F)cc2)nc2ccccc21`, the activity change, negative = inhibition was 4.17%.

With `COc1ccc(Nc2nc(N)c3ccccc3n2)c(OC)c1`, the activity change, negative = inhibition was -5.05%.

Regarding `COc1ccc2nc3ccccc3nc2c1N`, the activity change, negative = inhibition worked out at 417%.

Regarding `CCN1C(=O)c2cccc3c(N)ccc1c23`, the activity change, negative = inhibition was -69.8%.

As for `Cc1ccc(S(=O)(=O)NCC(=O)NCC2CCCCC2)cc1C`, the activity change, negative = inhibition is 18.2%.

Consider `Cn1c(=O)[nH]c(=O)c2c1[nH]c(=S)n2Cc1ccccc1`, for which the activity change, negative = inhibition was -58.1%.

In the case of `Cc1cnc(C(=O)Nc2ccc(C(=O)N3CCCCC3)cc2)cn1`, the activity change, negative = inhibition was determined as 0.57%.

`O=C(c1cc(-c2ccc(O)cc2)on1)N1CCCCCC1`: the activity change, negative = inhibition is -103%.

For `CC(C)(C)C(=O)NC1=NCCS1`, the activity change, negative = inhibition was -0.254%.

Take `C/C(=N\NC(=O)c1csc2ccccc12)c1ccc(O)cc1`: the activity change, negative = inhibition is -107%.

On to `COc1ccc(CNc2ccc(Br)cc2)cc1`, for which the activity change, negative = inhibition is -0.843%.

For `C/C(=N\Nc1ccccn1)c1ccc(OC(F)F)cc1`, the activity change, negative = inhibition worked out at 30.6%.

As for `COc1cc(C(=O)n2nc(C)cc2C)ccc1O`, the activity change, negative = inhibition came out at 108%.

In the case of `CC(C)(C)NC(=O)C(Cc1ccccc1)NS(=O)(=O)c1ccc2c(c1)CCC(=O)N2` (stereo unspecified), the activity change, negative = inhibition was -98.2%.

Consider `COc1c(Cl)cc(C(=O)NN)cc1Cl`, for which the activity change, negative = inhibition was -36.3%.

On to `Cc1ccc(-n2[nH]c(C)c(/C=N/NC(=O)c3ccc(O)cc3O)c2=O)cc1`, for which the activity change, negative = inhibition is -40.4%.

As for `NNC(=O)c1cc(O)c(O)c(O)c1`, the activity change, negative = inhibition was 8.57%.

For the compound `CCCc1cc(=O)[nH]c(SCc2cccnc2)n1`, the activity change, negative = inhibition is -44.3%.

In the case of `CC1(C)CN(c2ccccc2)N(C(=O)c2ccc(F)cc2)C1=O`, the activity change, negative = inhibition was -46.1%.

In the case of `COc1cc(/C=N/O)cc(Br)c1OC`, the activity change, negative = inhibition stood at 21.8%.

Regarding `CCN(CC)CC(=O)c1ccc(-c2ccccc2)cc1`, the activity change, negative = inhibition is -34.7%.

On to `CCc1ccccc1Nc1ccc(C(=O)O)cc1N`, for which the activity change, negative = inhibition was -23%.

Consider `Oc1ccc(-c2cnns2)c(O)c1`, for which the activity change, negative = inhibition is -104%.

Take `N[C@@H](Cc1ccccc1)c1nnc(SCc2ccccc2Cl)o1`: the activity change, negative = inhibition was -33.5%.

On to `O=C(O)c1cc([N+](=O)[O-])c(Sc2nc3ccccc3[nH]2)c([N+](=O)[O-])c1`, for which the activity change, negative = inhibition was -46.4%.

As for `COc1cccc(NC(=O)c2c([N+](=O)[O-])cnn2C)c1`, the activity change, negative = inhibition is -15.3%.

Consider `Nc1ccccc1C(O)(Cc1ccccc1)c1ccccc1` (stereo unspecified), for which the activity change, negative = inhibition is -3.4%.

As for `Fc1ccccc1Nc1n[nH]c(=S)s1`, the activity change, negative = inhibition is -40.4%.

For the compound `COc1cc(/C=N/Nc2ccc([N+](=O)[O-])cn2)cc(OC)c1O`, the activity change, negative = inhibition is -73.9%.

As to `C=C(C)C(=O)Nc1ccc(NC(C)C)cc1`, the activity change, negative = inhibition is 266%.

On to `CC(Nc1ccccc1)c1cc(Cl)ccc1O` (stereo unspecified), for which the activity change, negative = inhibition is -48.4%.

Consider `COc1ccccc1N(Cc1ccccc1)S(=O)(=O)c1cc(C(=O)O)ccc1Cl`, for which the activity change, negative = inhibition is -48.6%.

Regarding `CN(C)Cc1c(O)ccc2c3c(c(=O)oc12)CCCCC3`, the activity change, negative = inhibition was 148%.

Take `Cc1ccc2c(CN3CCC(C(N)=O)CC3)cc(=O)oc2c1C`: the activity change, negative = inhibition is -10.9%.
